Test results reported in PubChem BioAssay (Tox21).
Values without a mark were called inactive. Inconclusive results are not listed. Where a call stands in place of a potency, no number is given. Active and inactive are the calls of the source. Unless noted, the call rests on the fitted dose curve; in most records, active means well fitted curve in the direction sought with a large enough effect in the repeat runs; inconclusive means weak or mixed curves; inactive means no such curve, though single readings can be large; an effect the other way counts as inactive or inconclusive.

Key:
[1] = target: Thyrotropin-releasing hormone receptor (Homo sapiens) (UniProt P34981); assay: qHTS assay to identify small molecule agonists of the thyrotropin-releasing hormone receptor (TRHR) signaling pathway (AID 1346891; calls by dose curve;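 further: HEK293 cells expressing TRHR with calcium dye readout; series mostly up to about 58 µM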)
Procedure, shortened: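 Kinetic fluorescence (3 min, 1 s intervals) reported intracellular calcium after compound transfer onto TRHR-Hek293 cells pre-loaded with dye for 2 h at 37 °C.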

[2] = Human pregnane X receptor (PXR) small molecule agonists, qHTS cell viability counter screen (AID 1346977); further: nearly all actives have a fitted effect of over 50% in size; further: potency means the concentration at half of the fitted maximal effect
Procedure, shortened: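 HepG2 cells stably carrying the PXR-Luc reporter are cultured with 5% charcoal-stripped FBS and treated with compounds for 24hr. CellTiter-Fluor is added at 23hr and fluorescence is read after 1hr.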

[3] = Caspase-3/7 induction in HepG2 cells by small molecules, qHTS assay (AID 1346978); further: nearly all actives have a fitted effect of over 15% in size
Procedure, shortened: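 Wild-type HepG2 cells (2,000/well) were settled 5 h at 37 C, 5% CO2, then exposed to compounds in DMSO for 17 h. Caspase-3/7 activity was read by luminescence 30 min after adding Caspase-Glo 3/7 reagent at room temperature.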

[4] = Caspase-3/7 induction in CHO-K1 cells by small molecules, qHTS cell viability counter screen (AID 1346979); further: nearly all actives have a fitted effect of over 35% in size; further: potency means the concentration at half of the fitted maximal effect
Procedure, shortened: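 Seeding: 1,500 CHO-K1 cells/well. Rest: 5hr, 37C. Treatment: compounds in DMSO, 16hr. Read: CellTiter-Fluor, 1hr, fluorescence.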

[5] = Caspase-3/7 induction in CHO-K1 cells by small molecules, qHTS assay (AID 1346980); further: nearly all actives have a fitted effect of over 15% in size
Procedure, shortened: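 Wild-type cells were seeded at 1,500 per well and settled 5 hr at 37 C, 5% CO2, then exposed to DMSO-dissolved compounds for 17 hr. Caspase-Glo 3/7 reagent was added, and luminescence was read after 30min at room temperature.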

[6] = Caspase-3/7 induction in HepG2 cells by small molecules, qHTS cell viability counter screen (AID 1346981); further: nearly all actives have a fitted effect of over 30% in size; further: potency means the concentration at half of the fitted maximal effect
Procedure, shortened: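 The parent HepG2 line is plated at 2,000 cells per well and rested 5 hr before compound pinning from DMSO stocks. Following a 16-hr treatment at 37 C, a fluorogenic live-cell substrate (CellTiter-Fluor) reports viability after 1 hr.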

[7] = target: Nuclear receptor subfamily 1 group I member 2 (Homo sapiens) (UniProt O75469); assay: Human pregnane X receptor (PXR) small molecule agonists, qHTS assay (AID 1346982); further: nearly all actives have a fitted effect of over 35% in size; further: potency means the concentration at half of the fitted maximal effect
Procedure, shortened: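 After plating in 5% charcoal-stripped FBS and a 5 hr rest, PXR-Luc HepG2 cells received compounds in DMSO. Following 24 hr at 37 C, ONE-Glo was added and light output read.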

[8] = target: Cytochrome P450 2C19 (Homo sapiens) (UniProt P33261); assay: Cytochrome P450 Family 2 Subfamily C Member 19 (CYP2C19) small molecule antagonists: luciferase reporter qHTS assay (AID 1671197); further: nearly all actives have a fitted effect of over 65% in size; further: potency means the concentration at half of the fitted maximal effect
Procedure, shortened: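 Compounds were tested on CYP2C19 activity via proluciferin conversion to luciferin. The 37C, 1 h reaction followed NADPH addition; detection reagent stopped it.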

[9] = target: Cytochrome P450 2C9 (Homo sapiens) (UniProt P11712); assay: Cytochrome P450 Family 2 Subfamily C Member 9 (CYP2C9) small molecule antagonists: luciferase reporter qHTS assay (AID 1671198); further: nearly all actives have a fitted effect of over 50% in size; further: potency means the concentration at half of the fitted maximal effect
Procedure, shortened: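 CYP2C9 activity was measured with a P450-Glo proluciferin substrate. Enzyme–substrate mix was held with compound for 10 min at room temperature, then NADPH regeneration solution was added for 1 h at 37C. Luciferin product was read as luminescence.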

[10] = target: Voltage-gated inwardly rectifying potassium channel KCNH2 (Homo sapiens) (UniProt Q12809); assay: Human Ether-a-go-go-Related Gene (hERG) channel small molecule antagonists: fluorescence cell-based qHTS assay (AID 1671200); further: nearly all actives have a fitted effect of over 50% in size; further: potency means the concentration at half of the fitted maximal effect
Procedure, shortened: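 First, 1000 cells per well are seeded and cultured overnight at 37 C. Next, FluxOR II dye is loaded for 1 h at room temperature, protected from light. After 10 more minutes, stimulus is added and fluorescence is read.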

[11] = target: Cytochrome P450 3A4 (Homo sapiens) (UniProt P08684); assay: Cytochrome P450 Family 3 Subfamily A Member 4 (CYP3A4) small molecule antagonists: luciferase reporter qHTS assay (AID 1671201); further: nearly all actives have a fitted effect of over 50% in size; further: potency means the concentration at half of the fitted maximal effect
Procedure, shortened: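 Enzyme and proluciferin substrate are mixed with test chemicals for 10 min, then NADPH regeneration system drives turnover for 1 h at room temperature. A detection reagent halts the reaction; luminescence after 20 min gives relative activity.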

[12] = target: Cytochrome P450 2D6 (Homo sapiens) (UniProt P10635); assay: Cytochrome P450 Family 2 Subfamily D Member 6 (CYP2D6) small molecule antagonists: luciferase reporter qHTS assay (AID 1671196); further: nearly all actives have a fitted effect of over 50% in size; further: potency means the concentration at half of the fitted maximal effect
Procedure, shortened: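 Quantitative HTS of Tox21 chemicals against CYP2D6 using a luminescent proluciferin substrate. After NADPH addition, 1 h room-temperature reaction; luminescence recorded 20 min post detection reagent.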

[13] = target: Cytochrome P450 1A2 (Homo sapiens) (UniProt P05177); assay: Cytochrome P450 Family 1 Subfamily A Member 2 (CYP1A2) small molecule antagonists: luciferase reporter qHTS assay (AID 1671199); further: nearly all actives have a fitted effect of over 50% in size; further: potency means the concentration at half of the fitted maximal effect
Procedure, shortened: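 Quantitative high-throughput format using the P450-Glo CYP1A2 system. Reaction initiated by NADPH regeneration solution, 1 h at room temperature, then stopped with detection reagent; luminescence measured 20 min later.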

[14] = target: Nuclear receptor subfamily 1 group I member 2 (Homo sapiens) (UniProt O75469); assay: CYP3A4 induction through human pregnane X receptor (PXR) by small molecules, qHTS assay (AID 1346984); further: nearly all actives have a fitted effect of over 40% in size; further: potency means the concentration at half of the fitted maximal effect
Procedure, shortened: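 Human PXR activation is tracked via CYP3A4 promoter-luciferase in DPX-2 (HepG2) cells. Compounds treat cells for 24hr at 37C, and luminescence is read after One-Glo.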

[15] = target: Nuclear receptor subfamily 1 group I member 2 (Homo sapiens) (UniProt O75469); assay: Human pregnane X receptor (PXR) activation by small molecules, qHTS assay (AID 1346985); further: nearly all actives have a fitted effect of over 40% in size; further: potency means the concentration at half of the fitted maximal effect
Procedure, shortened: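 DPX-2 cells (HepG2 co-transfected with a PXR response element and a CYP3A4-promoter luciferase construct) were seeded at 2,000 per well, rested 5 hr at 37C, then exposed to DMSO-dissolved compounds for 24 hr. Activation was read as luciferase luminescence.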

[16] = target: Nuclear receptor subfamily 1 group I member 2 (Rattus norvegicus) (UniProt Q9R1A7); assay: Rat pregnane X receptor (rPXR) activation by small molecules, qHTS assay (AID 1346983); settings: rPXR luciferase reporter cells, One-Glo luminescence, 24 h; max activation: hits give high values; further: nearly all actives have a fitted effect of over 20% in size
Procedure, shortened: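 Cell-based rPXR luciferase reporter assay, 2,000 cells per well, rested 5hr at 37 C before compound addition in DMSO, then 24 hr at 37 C. One-Glo reagent was added and luminescence read after 30 min at room temperature.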

Sequence of Nuclear receptor subfamily 1 group I member 2 (Homo sapiens) (O75469 whole entry, looked up): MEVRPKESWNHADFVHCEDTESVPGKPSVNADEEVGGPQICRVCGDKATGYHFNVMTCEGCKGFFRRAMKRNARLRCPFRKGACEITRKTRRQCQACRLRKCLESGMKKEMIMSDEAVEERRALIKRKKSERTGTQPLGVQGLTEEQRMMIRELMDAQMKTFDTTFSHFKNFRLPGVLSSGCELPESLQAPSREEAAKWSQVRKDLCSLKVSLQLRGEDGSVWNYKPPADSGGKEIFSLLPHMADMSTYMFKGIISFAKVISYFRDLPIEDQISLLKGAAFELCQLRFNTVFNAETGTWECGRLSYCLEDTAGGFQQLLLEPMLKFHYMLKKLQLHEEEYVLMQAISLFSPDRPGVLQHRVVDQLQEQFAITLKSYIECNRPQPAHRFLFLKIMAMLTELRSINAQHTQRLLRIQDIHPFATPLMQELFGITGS
Sequence of Cytochrome P450 2C9 (Homo sapiens) (P11712 whole entry, looked up): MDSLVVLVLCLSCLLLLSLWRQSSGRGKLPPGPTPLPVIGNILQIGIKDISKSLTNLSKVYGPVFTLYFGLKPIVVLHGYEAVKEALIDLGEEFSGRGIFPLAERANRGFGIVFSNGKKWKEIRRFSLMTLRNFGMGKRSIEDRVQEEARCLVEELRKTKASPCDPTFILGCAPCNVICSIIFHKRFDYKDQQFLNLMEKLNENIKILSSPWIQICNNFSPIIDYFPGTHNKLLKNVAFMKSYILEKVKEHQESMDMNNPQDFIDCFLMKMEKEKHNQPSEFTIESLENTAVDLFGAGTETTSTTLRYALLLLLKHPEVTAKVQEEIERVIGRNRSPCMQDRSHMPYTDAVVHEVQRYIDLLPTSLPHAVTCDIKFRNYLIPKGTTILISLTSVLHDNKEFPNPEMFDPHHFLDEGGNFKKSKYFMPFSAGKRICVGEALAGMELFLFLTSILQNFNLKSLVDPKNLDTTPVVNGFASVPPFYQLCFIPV
Sequence of Voltage-gated inwardly rectifying potassium channel KCNH2 (Homo sapiens) (Q12809 whole entry, looked up): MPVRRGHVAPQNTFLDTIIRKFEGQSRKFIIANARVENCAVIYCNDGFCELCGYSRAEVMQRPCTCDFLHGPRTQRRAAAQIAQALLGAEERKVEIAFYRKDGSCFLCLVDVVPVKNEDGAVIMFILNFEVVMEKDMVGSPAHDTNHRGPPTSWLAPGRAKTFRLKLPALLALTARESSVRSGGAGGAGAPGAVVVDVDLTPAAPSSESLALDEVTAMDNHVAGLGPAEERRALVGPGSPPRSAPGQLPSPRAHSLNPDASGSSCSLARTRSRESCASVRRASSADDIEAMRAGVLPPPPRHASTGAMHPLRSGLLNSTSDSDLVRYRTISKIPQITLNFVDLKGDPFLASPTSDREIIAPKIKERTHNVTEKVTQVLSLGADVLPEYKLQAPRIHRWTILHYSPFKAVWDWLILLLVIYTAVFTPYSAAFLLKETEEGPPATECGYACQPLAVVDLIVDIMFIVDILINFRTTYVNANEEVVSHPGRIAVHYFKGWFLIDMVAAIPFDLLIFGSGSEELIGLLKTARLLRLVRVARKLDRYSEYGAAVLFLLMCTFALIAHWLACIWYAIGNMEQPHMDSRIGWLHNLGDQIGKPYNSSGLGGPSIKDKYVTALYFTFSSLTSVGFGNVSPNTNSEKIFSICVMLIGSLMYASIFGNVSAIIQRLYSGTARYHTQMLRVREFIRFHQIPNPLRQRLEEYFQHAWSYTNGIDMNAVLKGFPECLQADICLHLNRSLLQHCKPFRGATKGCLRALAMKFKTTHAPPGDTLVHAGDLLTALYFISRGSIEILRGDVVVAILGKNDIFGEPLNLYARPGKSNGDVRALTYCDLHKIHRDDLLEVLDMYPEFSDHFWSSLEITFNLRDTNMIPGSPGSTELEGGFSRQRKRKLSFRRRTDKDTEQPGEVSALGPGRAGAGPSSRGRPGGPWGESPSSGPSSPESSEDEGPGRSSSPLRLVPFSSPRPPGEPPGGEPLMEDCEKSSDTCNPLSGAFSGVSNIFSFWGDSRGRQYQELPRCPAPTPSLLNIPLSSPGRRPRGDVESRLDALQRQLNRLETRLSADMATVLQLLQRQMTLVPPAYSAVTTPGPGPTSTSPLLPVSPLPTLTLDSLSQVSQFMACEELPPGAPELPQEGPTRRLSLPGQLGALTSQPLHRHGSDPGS
Sequence of Cytochrome P450 2C19 (Homo sapiens) (P33261 whole entry, looked up): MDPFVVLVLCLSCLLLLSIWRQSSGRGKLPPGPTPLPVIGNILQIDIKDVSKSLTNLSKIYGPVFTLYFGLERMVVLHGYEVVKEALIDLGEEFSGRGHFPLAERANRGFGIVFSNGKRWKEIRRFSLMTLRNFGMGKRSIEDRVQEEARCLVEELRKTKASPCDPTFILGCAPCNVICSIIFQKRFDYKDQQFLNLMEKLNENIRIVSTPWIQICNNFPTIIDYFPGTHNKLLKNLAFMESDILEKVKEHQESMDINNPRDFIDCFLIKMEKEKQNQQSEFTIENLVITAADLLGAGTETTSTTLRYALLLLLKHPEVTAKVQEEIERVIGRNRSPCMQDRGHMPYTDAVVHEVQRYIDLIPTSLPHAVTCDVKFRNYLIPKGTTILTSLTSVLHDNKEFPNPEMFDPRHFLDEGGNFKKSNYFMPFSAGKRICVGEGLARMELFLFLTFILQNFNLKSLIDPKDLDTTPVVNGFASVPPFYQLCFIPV
Sequence of Cytochrome P450 1A2 (Homo sapiens) (P05177 whole entry, looked up): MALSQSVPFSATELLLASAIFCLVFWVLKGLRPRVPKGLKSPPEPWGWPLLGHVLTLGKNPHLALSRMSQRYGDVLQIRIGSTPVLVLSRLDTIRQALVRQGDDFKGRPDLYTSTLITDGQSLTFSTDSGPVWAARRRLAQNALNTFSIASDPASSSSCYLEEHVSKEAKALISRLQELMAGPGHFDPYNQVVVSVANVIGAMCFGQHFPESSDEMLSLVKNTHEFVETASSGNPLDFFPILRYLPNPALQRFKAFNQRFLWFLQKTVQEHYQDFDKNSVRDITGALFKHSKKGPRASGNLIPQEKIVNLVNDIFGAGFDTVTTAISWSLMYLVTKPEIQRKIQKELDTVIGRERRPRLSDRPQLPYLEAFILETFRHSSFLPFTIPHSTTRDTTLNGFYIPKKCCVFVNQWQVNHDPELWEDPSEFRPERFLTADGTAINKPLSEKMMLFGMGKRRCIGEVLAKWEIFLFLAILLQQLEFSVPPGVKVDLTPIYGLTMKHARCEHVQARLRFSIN
Sequence of Cytochrome P450 3A4 (Homo sapiens) (P08684 whole entry, looked up): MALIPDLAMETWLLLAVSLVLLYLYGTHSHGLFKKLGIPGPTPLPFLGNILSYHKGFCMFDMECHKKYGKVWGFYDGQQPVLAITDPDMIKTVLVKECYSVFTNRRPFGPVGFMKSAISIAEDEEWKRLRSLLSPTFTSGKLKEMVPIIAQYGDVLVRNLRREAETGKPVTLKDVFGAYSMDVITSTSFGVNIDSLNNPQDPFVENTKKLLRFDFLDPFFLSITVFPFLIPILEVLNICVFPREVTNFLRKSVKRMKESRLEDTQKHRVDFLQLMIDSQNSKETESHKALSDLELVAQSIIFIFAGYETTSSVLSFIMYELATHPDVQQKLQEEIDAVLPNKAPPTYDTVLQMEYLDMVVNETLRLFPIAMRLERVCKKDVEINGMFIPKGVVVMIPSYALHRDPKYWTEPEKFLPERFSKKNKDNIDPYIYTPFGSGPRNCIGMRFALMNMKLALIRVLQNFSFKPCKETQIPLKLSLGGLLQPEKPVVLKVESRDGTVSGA
Sequence of Cytochrome P450 2D6 (Homo sapiens) (P10635 whole entry, looked up): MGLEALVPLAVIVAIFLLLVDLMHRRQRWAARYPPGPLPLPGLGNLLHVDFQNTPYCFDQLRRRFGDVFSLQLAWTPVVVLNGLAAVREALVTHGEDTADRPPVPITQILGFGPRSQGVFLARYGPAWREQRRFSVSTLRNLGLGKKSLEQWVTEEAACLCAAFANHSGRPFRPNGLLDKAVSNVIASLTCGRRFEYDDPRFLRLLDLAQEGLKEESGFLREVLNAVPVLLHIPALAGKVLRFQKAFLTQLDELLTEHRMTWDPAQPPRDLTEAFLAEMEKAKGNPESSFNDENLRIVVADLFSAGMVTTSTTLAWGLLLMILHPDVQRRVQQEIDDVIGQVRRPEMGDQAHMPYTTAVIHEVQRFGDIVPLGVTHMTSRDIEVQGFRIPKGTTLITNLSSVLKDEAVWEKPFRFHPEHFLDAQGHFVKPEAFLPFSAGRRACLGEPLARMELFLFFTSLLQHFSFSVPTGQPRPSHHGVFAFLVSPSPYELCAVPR
Sequence of Thyrotropin-releasing hormone receptor (Homo sapiens) (P34981 whole entry, looked up): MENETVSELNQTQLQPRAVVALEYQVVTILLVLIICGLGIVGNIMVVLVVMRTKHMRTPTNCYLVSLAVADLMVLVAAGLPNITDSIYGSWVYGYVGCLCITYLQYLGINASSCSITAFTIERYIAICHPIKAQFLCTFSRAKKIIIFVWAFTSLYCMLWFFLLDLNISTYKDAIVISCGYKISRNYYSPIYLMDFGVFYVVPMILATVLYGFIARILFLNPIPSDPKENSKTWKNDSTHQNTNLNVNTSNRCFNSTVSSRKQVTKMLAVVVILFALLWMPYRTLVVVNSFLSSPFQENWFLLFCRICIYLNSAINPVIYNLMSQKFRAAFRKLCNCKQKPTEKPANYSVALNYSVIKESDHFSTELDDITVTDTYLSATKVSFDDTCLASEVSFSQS
Sequence of Nuclear receptor subfamily 1 group I member 2 (Rattus norvegicus) (Q9R1A7 whole entry, looked up): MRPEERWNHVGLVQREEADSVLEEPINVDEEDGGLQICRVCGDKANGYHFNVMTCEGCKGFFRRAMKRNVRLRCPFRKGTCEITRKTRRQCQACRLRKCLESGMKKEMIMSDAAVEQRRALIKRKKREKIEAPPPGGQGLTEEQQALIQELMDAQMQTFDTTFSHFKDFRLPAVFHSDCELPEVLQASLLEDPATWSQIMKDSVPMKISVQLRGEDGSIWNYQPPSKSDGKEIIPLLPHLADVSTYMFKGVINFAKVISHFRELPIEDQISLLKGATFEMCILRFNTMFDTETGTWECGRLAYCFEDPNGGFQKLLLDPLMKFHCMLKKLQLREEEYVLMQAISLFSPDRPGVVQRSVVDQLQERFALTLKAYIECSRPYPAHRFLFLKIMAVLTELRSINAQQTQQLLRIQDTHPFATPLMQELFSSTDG

| SMILES | Potency [1] | Potency [2] | Potency [3] | Potency [4] | outcome [5] | Potency [6] | Potency [7] | Potency [8] | Potency [9] | Potency [10] | Potency [11] | Potency [12] | Potency [13] | Potency [14] | Potency [15] | max activation [16] |
| --- | --- | --- | --- | --- | --- | --- | --- | --- | --- | --- | --- | --- | --- | --- | --- | --- |
| Nc1ccc(S(=O)(=O)O)cc1 | inactive | inactive | inactive | inactive | inactive | inactive | inactive | inactive | inactive | inactive | inactive |  |  |  |  |  |
| CN(C(=O)C(Cl)Cl)c1ccc(OC(=O)c2ccco2)cc1 | inactive | inactive | inactive | inactive | inactive | inactive | inactive |  | 15.5 µM (active) | inactive | inactive | inactive |  |  |  |  |
| O=S(=O)(c1ccccc1)c1ccc(Cl)cc1 | inactive | inactive | inactive | inactive | inactive | inactive | 30.6 µM (active) | 3.99 µM (active) | inactive | inactive |  |  | 44.8 µM (active) |  |  |  |
| CC(=O)[C@H]1CC[C@H]2[C@@H]3C=CC4=CC(=O)CC[C@@]4(C)[C@@H]3CC[C@]12C | inactive | inactive | inactive |  | inactive | inactive | 26.6 µM (active) | 2.75 µM (active) | 38.9 µM (active) | inactive | inactive | inactive | inactive | inactive | inactive |  |
| Cc1nccn1-c1ccc(Sc2cccc(C3(C(N)=O)CCOCC3)c2)cc1 | inactive | 8.63 µM (active) | inactive | 7.7 µM (active) | inactive |  | 13.7 µM (active) |  | 5.64 µM (active) |  |  |  |  |  |  |  |
| Cc1cc(C(=C2C=CC(=Nc3ccc(S(=O)(=O)O)cc3S(=O)(=O)O)C=C2)c2ccc(Nc3ccc(S(=O)(=O)O)cc3)cc2)ccc1N | inactive | inactive | inactive | inactive | inactive |  | inactive |  |  | inactive | inactive |  | inactive |  |  |  |
| CC(=O)Oc1ccc2c(c1)CC[C@@H]1[C@@H]2CC[C@]2(C)[C@@H](O)CC[C@@H]12 | inactive | inactive | inactive |  | inactive | inactive | 26.6 µM (active) | 24.5 µM (active) | inactive | inactive |  | inactive |  | inactive |  |  |
| Cc1ccc(/C=N/n2c(-c3ccccc3)csc2=S)cc1 | inactive | inactive | inactive |  | inactive | inactive | 23.7 µM (active) | 8.71 µM (active) | 6.92 µM (active) | inactive |  | inactive | 7.76 µM (active) |  |  |  |
| COCCOC(=O)C1=C(C)NC(C)=C(C(=O)OC/C=C/c2ccccc2)C1c1cccc([N+](=O)[O-])c1 (stereo unspecified) | inactive |  | inactive | 26.6 µM (active) | inactive | 29.8 µM (active) | 10.6 µM (active) | 1.55 µM (active) | 0.195 µM (active) | inactive |  | 21.9 µM (active) | 15.5 µM (active) | 1.58 µM (active) | 1.58 µM (active) |  |
| COc1cc2ncnc(Nc3ccc(F)c(Cl)c3)c2cc1OCCCN1CCOCC1 | inactive | 23.7 µM (active) |  | 29.8 µM (active) |  |  | inactive | 38.9 µM (active) | inactive | inactive |  | 13.8 µM (active) | inactive |  |  |  |
| COc1cc2c(N3CCN(C(=O)Nc4ccc(OC(C)C)cc4)CC3)ncnc2cc1OCCCN1CCCCC1 | inactive | 23.7 µM (active) | inactive | 23.7 µM (active) | inactive |  | inactive | inactive | inactive |  | inactive | 15.5 µM (active) | inactive |  |  |  |
| CCN(Cc1cccc(S(=O)(=O)O)c1)c1ccc(C(=C2C=CC(=[N+](CC)Cc3cccc(S(=O)(=O)[O-])c3)C=C2)c2ccccc2)cc1 | inactive | inactive | inactive |  | inactive |  | inactive | 62.8 µM (active) | 28 µM (active) | inactive |  |  | inactive |  |  |  |
| CCCCCCCCCCOS(=O)(=O)O | inactive | inactive | inactive | inactive | inactive | inactive |  | inactive | 44.6 µM (active) | inactive | inactive |  | inactive |  |  |  |
| CN1CCN(CCCN2c3ccccc3Sc3ccc(S(=O)(=O)N(C)C)cc32)CC1 | inactive | 26.6 µM (active) |  | 26.6 µM (active) | inactive | 29.8 µM (active) |  | inactive |  | 5.35 µM (active) |  | 15.5 µM (active) | inactive |  | inactive |  |
| C=CC(=C)CCCC(C)(C)OC(C)=O | inactive | inactive | inactive | inactive | inactive |  | inactive | inactive | inactive | inactive |  | inactive |  |  |  |  |
| CO[C@H]1C=CO[C@@]2(C)Oc3c(C)c(O)c4c(O)c(c5c(c4c3C2=O)=NC2(CCN(CC(C)C)CC2)N=5)NC(=O)/C(C)=C\C=C/[C@H](C)[C@H](O)[C@@H](C)[C@@H](O)[C@@H](C)[C@H](OC(C)=O)[C@@H]1C | inactive | 30 µM (active) |  | 53.3 µM (active) | inactive | 30 µM (active) | 5.98 µM (active) | 39.1 µM (active) |  | inactive | 9.81 µM (active) | 39.1 µM (active) |  | 0.501 µM (active) | 0.158 µM (active) |  |
| Cc1ccc(S)cc1 | inactive | inactive | inactive | inactive | inactive |  | inactive | 39.9 µM (active) | 35.6 µM (active) | inactive |  | inactive | 31.7 µM (active) |  |  |  |
| CCCCN(CCCC)CCCOC(=O)c1ccc(N)cc1 | inactive |  | inactive | inactive | inactive | inactive | inactive |  | inactive | 9.52 µM (active) | inactive | 0.0219 µM (active) | inactive | inactive | inactive |  |
| O=C(OCCOCCO)c1ccccc1Nc1cccc(C(F)(F)F)c1 | inactive | inactive | inactive |  | inactive | inactive |  |  | 17.4 µM (active) |  |  | inactive | 12.3 µM (active) |  |  | -0.0091% |
| O=C(Nc1ccccc1)Nc1ccccc1 | inactive | inactive | inactive |  | inactive | inactive | 4.88 µM (active) | 4.5 µM (active) | 22.6 µM (active) | inactive | inactive | 28.4 µM (active) | 17.9 µM (active) |  |  |  |
| CCOC(=O)C(C)Oc1ccc(Oc2nc3ccc(Cl)cc3o2)cc1 (stereo unspecified) | inactive | inactive | inactive | inactive | inactive | inactive |  | 31.7 µM (active) | 39.9 µM (active) | 34.7 µM (active) |  |  | 31.7 µM (active) |  |  |  |
| CCCCCCCC/C=C\CCCCCCCC(=O)OC(CO)CO | inactive | inactive | inactive | inactive | inactive |  | inactive | 71 µM (active) | 20 µM (active) | inactive | 17.8 µM (active) |  | 71 µM (active) |  |  |  |
